Results on 22 molecules are retold here after paper PMC12136788.

T1: UNK ZnF1-3 (human, UniProt Q9C0B0 31-174)
T1 sequence: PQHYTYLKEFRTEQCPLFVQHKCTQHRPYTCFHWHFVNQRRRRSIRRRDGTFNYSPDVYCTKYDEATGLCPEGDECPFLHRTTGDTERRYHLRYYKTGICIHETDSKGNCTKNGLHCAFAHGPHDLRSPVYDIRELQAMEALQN

B1: chr14:89307221:89307222:+_ENSG00000165533_ENST00000346301|hu_mus|hu_hu_hu_mus_False|18_78 (ssRNA)
RNA: GGGAGUUCUACAGUCCGACGAUCUCCUGUUUGGUUAGUGCCAGGGAGCUUCAAAGACGUUCCAGGGCGUGGGACCUGAGCAAUAGCAUUUUCAUCCAGGAUCAUUUCAGCAAUUCCUUCCUGAUCUACAUCAAUUUCAUCUAUCAACAGAGGAUUGAGCAUCA
B2: chr7:7679991:7679992:-_ENSG00000106399_ENST00000396682|hu_hu|hu_hu_hu_mus_False|68_88 (ssRNA)
RNA: GGGAGUUCUACAGUCCGACGAUCUGGGAUGAAUCUUUUCCAGCUUCCCUACGAAGCACACGGGCCGGUCGAUGAAUUGUGGUAACAUGCUGGCGUUGACGCGCGCUUUGGGGAGCUGCAUUAUGUCCUCCAUGAUUCUGCCGCCAACAGAGGAUUGAGCAUCA
B3: 96788939_96789059_3507_CDS_ENSG00000066739_ENST00000359933|human|control|control (ssRNA)
RNA: GGGAGUUCUACAGUCCGACGAUCACAAACAUCUUUCAAGGAAUGAGCACCUCCUUCCUCUUCCUCCUGGUAGUGACCAUCAUUCUCCUCUUCUUCUUCAGCUGCAAUUCUCUCCAAAAUGGAAUGCAUGGCUGGUGGAUUUAUCAACAGAGGAUUGAGCAUCA
B4: chr9:74900086:74900087:+_ENSMUSG00000007656_ENSMUST00000169492|mus_mus|motif|central (ssRNA)
RNA: GGGAGUUCUACAGUCCGACGAUCUUGUCCCAAGUGAGGAUACCUUGCCUUUAACUUUGCUUCUUCAGCUUUCUCUGGACGGGUUACUUUAUCUUCCAUUUCCUUUUGCUCCUCCGCAGACGCUGCCUCGGGGACUUCCGCGGACAACAGAGGAUUGAGCAUCA
B5: chr3:139236485:139236486:-_ENSG00000114115_ENST00000232219|hu_mus|FALSE|FALSE (ssRNA)
RNA: GGGAGUUCUACAGUCCGACGAUCCUGAAGACCAAGGUUAUCUCCUCGGGCUGUUCGGGCUGCUCAGUGUACUUUCUUAAACACUUGCUUGCAGAUCACACCCUCAGCUCUCAUUUCCAGGUGAAGUUCAUCACCCUCGAUCCACAACAGAGGAUUGAGCAUCA
B6: 133975656_133975776_5164_3pUTR_ENSG00000205060_ENST00000378509|human|control|control (ssRNA)
RNA: GGGAGUUCUACAGUCCGACGAUCCAUUUCUCUGUCCGUUUAGGUCAAUGCCAACUGGUCCACCAGUGAACAUGUCCACCGGCCCUGAGCUAACUCAUUGGUUUAUUAUUCCUGACCUAAGGUGUUUUACUUCCCCUCUCCAUACAACAGAGGAUUGAGCAUCA
B7: chr1:39494447:39494448:+_ENSG00000168653_ENST00000372967|hu_mus|hu_hu_hu_mus_False|18_98 (ssRNA)
RNA: GGGAGUUCUACAGUCCGACGAUCGCACCGAGCGGCGAUCUUGUAGGGCUGUUCUGCGCUUAGGAACAUAAAGUGCCGGUCCAGGCUGAUGCCCAGCUUUUUCUGUAUGUCAAGGAAAGGCAUGGCCCUGCAGUGCCCUUGUCACAACAGAGGAUUGAGCAUCA
B8: chr20:43533646:43533647:+_ENSG00000166913_ENST00000353703|hu_hu|motif|central (ssRNA)
RNA: GGGAGUUCUACAGUCCGACGAUCGAAAUUUAGUGCCAGACCAAGACGAAUUGGGUGUGUAGGCUGCAUUUCUUUCUUACGGAUUUCAAAUGCUUCCUGGUAAGCCUGCUGGGAGUUCGACACAGUGGUUUGUUUGUUGUCUCCCAACAGAGGAUUGAGCAUCA
B9: chr11:77340908:77340909:-_ENSG00000074201_ENST00000525064|hu_hu|hu_hu_hu_mus_True|8_8 (ssRNA)
RNA: GGGAGUUCUACAGUCCGACGAUCGUUUGGAUCCCUGGACACCGCAUGUAAACUAAUGGUGGGGUAUUCCAGUGAGAAUCCUAAUCCCGAACCAUCUAACCAGGACAGGCGGCUCUCCGCGAUGUAAAGGGUACCAGUGCCGAGCAACAGAGGAUUGAGCAUCA
B10: 135097835_135097955_579_3pUTR_ENSMUSG00000040731_ENSMUST00000036125|mouse|control|control (ssRNA)
RNA: GGGAGUUCUACAGUCCGACGAUCAAGUCCAUGUUGGAGCCACGCAGAGGAGGGCCAUCUCGAAAGCGACUCCCCAUUGGAGGGCCUGCUCGCCGGUCCCCAGGGCGACUGCCCCCCCUACCCCCUAAGAAGUCAUCCCUGUAGCAACAGAGGAUUGAGCAUCA
B11: chr12:493273:493274:-_ENSG00000073614_ENST00000399788|hu_mus|hu_hu_hu_mus_False|48_58 (ssRNA)
RNA: GGGAGUUCUACAGUCCGACGAUCUUUUCUCUCCACCACAGGGAUCUUCAAUGUAGAUCCUUGAAGUUCCCAAAAUUUUGCUAGUUGAUCCAAGAAAUCCAAUCUUACUCUAGUCAUUGCCUCAAGUUCAUUCAGGCGCUGGACCAACAGAGGAUUGAGCAUCA
B12: 36138064_36138184_3590_3pUTR_ENSG00000100320_ENST00000405409|human|control|control (ssRNA)
RNA: GGGAGUUCUACAGUCCGACGAUCAAAGCAAAAGCAAAAUCCUCCCUGCCCCCAUUCCCUAGAACUGUGAAAGCCCGCAUCCCAUUCCCCGCUCCUCUAACUAAAAUAUUUAUAUACAUACAACAAAAAUUGUCUUAACAGCAACAACAGAGGAUUGAGCAUCA
B13: 104554200_104554320_324_3pUTR_ENSMUSG00000032621_ENSMUST00000074616|mouse|control|control (ssRNA)
RNA: GGGAGUUCUACAGUCCGACGAUCAUCAGAUCCAUACAAAGAAACAAAUAAGAAGAACAUAAGGCUUUCCUUUUAUCCUGCUCUAUUAGGAAAAAUAAAAGUGAGCAAAACUUCAAAGACUAACAAUCUCAUUAAUGGAACAUUCAACAGAGGAUUGAGCAUCA
B14: chr2:73656703:73656704:-_ENSMUSG00000027104_ENSMUST00000100009|mus_hu|FALSE|FALSE (ssRNA)
RNA: GGGAGUUCUACAGUCCGACGAUCAAGAAAUGGAAGUGGGAAGAAAGAUUCAGUAACACCCCCAUUUAUUAAAACACCAGCAAAUUAAAAGUGAAAUAAAUCACAAUGAAUUAUAAUACAAUUUACACAUUGAGCACAGAAAAACAACAGAGGAUUGAGCAUCA
B15: chr9:42776432:42776433:-_ENSMUSG00000059495_ENSMUST00000165665|mus_hu|FALSE|FALSE (ssRNA)
RNA: GGGAGUUCUACAGUCCGACGAUCUAACAAAUUUAUAGUCAAGAAAAUAAAAUUUGCUUUCCUCUCCCACCCAAAUCCCAACCCUCAAUAGAAAAGACGACAAUGGAAGAAAACACACCCAUUUUCAAGUGCCUGCUAUUUAGUCAACAGAGGAUUGAGCAUCA
B16: chr19:16212804:16212805:+_ENSG00000167460_ENST00000300933|hu_mus|hu_hu_hu_mus_False|8_78 (ssRNA)
RNA: GGGAGUUCUACAGUCCGACGAUCAACAAUUCUGGAGUGAAGGAAAGAUGUAACAUGCAAUUAAUUAAAAGCUCAGUCAGAAGGCACAUGGGCAACAAUGAUCACCCCAGCAUUCUCGCUUGGAAUGUGCUUGAGAAAUCUGUUCAACAGAGGAUUGAGCAUCA
B17: chr3:57569730:57569731:-_ENSG00000168374_ENST00000303436|hu_mus|FALSE|FALSE (ssRNA)
RNA: GGGAGUUCUACAGUCCGACGAUCAUAUUCUACUGUUUCCACAUUAAAACCAAUGGUAGGAAUGGUGGUGACUAUUUCCCCUAAUUUCAGUUUAUACAGAAUUGUCGUCUUGCCAGCAGCAUCCAAUCCAACCAUCAAAAUGCGCAACAGAGGAUUGAGCAUCA
B18: chr19:16212804:16212805:+_ENSG00000167460_ENST00000300933|hu_mus|hu_hu_hu_mus_False|48_58 (ssRNA)
RNA: GGGAGUUCUACAGUCCGACGAUCAACAAUUCUGGAGUGAAGGAAAGAUGUAACAUGGAACAGCAUUAAAGCUCAGUAUUACUAUAUGUGGGUAAUUAUGAUCACCCCAGCAUUCUCGCUUGGAAUGCUUAAAGACAAUCUGUUCAACAGAGGAUUGAGCAUCA
B19: chr18:9954606:9954607:+_ENSG00000101558_ENST00000400000|hu_mus|FALSE|FALSE (ssRNA)
RNA: GGGAGUUCUACAGUCCGACGAUCCCAUUUCCCCCACAGAAAACCUCUUGGCAUUUCCUGAAUGAGUGGGAUUAGCAAUCUAAAUAAAUCAUAUUUCAAGAGGUAACAGCAACAGAUAAAAUUUAAAGGAAUUAUUAAAAUAACCAACAGAGGAUUGAGCAUCA
B20: chr18:9954606:9954607:+_ENSG00000101558_ENST00000400000|hu_hu|FALSE|FALSE (ssRNA)
RNA: B19 RNA with C24A, A26C, U27A, C30U, C36A, A37G, A41U, A129G
B21: chr3:75345182:75345183:-_ENSMUSG00000027835_ENSMUST00000161137|mus_hu|FALSE|FALSE (ssRNA)
RNA: GGGAGUUCUACAGUCCGACGAUCAUGUGGUCUCAGCUUCAUUCUUCAUCUCUUCCAUUGUCAUCCUCAUUCAAAAGCCAACUACAGUUGAAAAAGCAGUGCUAAAAUGCAGAGGAAUCUUCAUUCACUGCAAUAUUUCUUCUCCAACAGAGGAUUGAGCAUCA
B22: 54572216_54573035_2393_CDS_ENSG00000067248_ENST00000251636|human|control|control (ssRNA)
RNA: GGGAGUUCUACAGUCCGACGAUCAUCUUCAAGAUGAAAAACCUCAACAGGAUAACUUCUUCCUGAAAUUCUGAGAAUGGGGCAGUGUGUGAAAUAUGUAGAAAAUUUUUCGCUGUCCACAGUGGCACUCAUUAGAAUCAAGUGCAACAGAGGAUUGAGCAUCA

Positions count from the first letter of the chain named. The full ranking holds about 24,000 sequences; the median of “enrichment r” is about 0.99, and the highest 2% start at about 3.7. Only a selection was taken, and the highest values are over-represented in it overall.

The assay addresses T1, UNK ZnF1-3. The experiment in a line: nsRBNS (natural sequence RNA bind-n-seq); RBNS binding buffer (assumed for nsRBNS): 25 mM Tris pH 7.5, 150 mM KCl, 3 mM MgCl2, 0.01% Triton X-100, 500 ug/ml BSA, 20 U/ml SUPERase-In, 4 C; UNK is unkempt and MSI1 is Musashi-1; names of the RNAs are library labels; protein concentration not given here; high values mean tight binding.
With B1, the binding signal is 0.843 enrichment R.

B2 returned a binding signal of 0.498 enrichment R.

Molecule B3 displayed a binding signal of 1 enrichment R.

As for B4, the binding signal came to 0.353 enrichment R.

Take B5: the binding signal stood at 0.756 enrichment R.

The molecule B6 had a binding signal of 0.604 enrichment R.

Take B7: the binding signal stood at 0.479 enrichment R.

Turning to B8, the binding signal turned out to be 0.731 enrichment R.

B9 registered a binding signal of 1.2 enrichment R.

In turn, B10 gave a binding signal of 0.982 enrichment R.

The molecule B11 registered a binding signal of 0.927 enrichment R.

For the molecule B12, the binding signal came out at 3.79 enrichment R.

Take B13: the binding signal is 0.765 enrichment R.

The molecule B14 registered a binding signal of 4.55 enrichment R.

On to B15, for which the binding signal came out at 4.14 enrichment R.

In turn, B16 had a binding signal of 1.42 enrichment R.

For the molecule B17, the binding signal came to 0.905 enrichment R.

B18: the binding signal was determined as 0.913 enrichment R.

The molecule B19 yielded a binding signal of 4.49 enrichment R.

On to B20, for which the binding signal came to 3.36 enrichment R.

The molecule B21 yielded a binding signal of 1.23 enrichment R.

With B22, the binding signal stood at 1.16 enrichment R.
